Results from PubChem BioAssay (Tox21).
Inconclusive results are not listed. Calls of active or inactive are those of the source. Unless noted, calls come from the whole dose curve; as a rule, active = well fitted curve in the direction sought with a large enough effect in the repeat runs; inconclusive = weak or mixed curves; inactive = no such curve, though single readings can be large; an effect the other way counts as inactive or inconclusive.

What was measured:
[1] = molecular target: Nuclear receptor subfamily 1 group I member 3 (Homo sapiens) (UniProt Q14994); test: qHTS assay to identify small molecule antagonists of the constitutive androstane receptor (CAR) signaling pathway (AID 1224838);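 note: HepG2 cells stably expressing hCAR with CYP2B6 luciferase reporter stimulated by CITCO; nearly all actives have a fitted effect of over 40% in size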; note: potency is the fitted concentration of half-maximal effect
Sequence of Nuclear receptor subfamily 1 group I member 3 (Homo sapiens) (Q14994 whole entry, looked up): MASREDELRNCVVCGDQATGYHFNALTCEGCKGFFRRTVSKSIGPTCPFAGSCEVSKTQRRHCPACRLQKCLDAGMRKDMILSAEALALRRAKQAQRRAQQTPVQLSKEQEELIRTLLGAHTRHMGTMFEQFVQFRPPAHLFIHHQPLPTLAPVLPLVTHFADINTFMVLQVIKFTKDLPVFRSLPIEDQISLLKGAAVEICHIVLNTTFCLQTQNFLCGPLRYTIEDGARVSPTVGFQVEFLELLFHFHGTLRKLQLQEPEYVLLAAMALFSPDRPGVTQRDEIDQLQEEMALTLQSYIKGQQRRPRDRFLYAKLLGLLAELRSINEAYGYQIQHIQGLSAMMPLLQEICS
Method in brief: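 Antagonist mode used CITCO at a final 50 nM to activate CAR in human hepatoma HepG2 cells carrying stable hCAR and a 2.2 kb CYP2B6 promoter-luciferase construct. Compounds were tested at 15 concentrations over 24 h, with luminescence as the end point.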

[2] = molecular target: Nuclear receptor subfamily 1 group I member 3 (Homo sapiens) (UniProt Q14994); test: qHTS assay to identify small molecule agonists of the constitutive androstane receptor (CAR) signaling pathway (AID 1224839); note: nearly all actives have a fitted effect of over 15% in size; note: potency is the fitted concentration of half-maximal effect
Method in brief: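 Compounds tested at 15 concentrations on HepG2 cells stably harbouring hCAR and CYP2B6-2.2kb reporter constructs, co-treated with PK11195 (0.75 uM final), 24 h at 37 C; luminescent reporter signal quantified.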

[3] = qHTS assay to identify small molecule antagonists of the estrogen related receptor signaling pathway with the pleiotropic PPARgamma coactivator (PGC) from Tox21 10K library - cell viability counter screen (AID 1224840; active = well fitted cell-killing curve with a large enough effect in the repeat runs, not every such curve was filed as active; note: nearly all actives have a fitted effect of over 40% in size; note: potency is the fitted concentration of half-maximal effect)
Method in brief: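 Multiplexed viability counter screen in the PGC/ERR cell line: cells treated with DMSO-dissolved compounds for 17.5 hours at 37 C, then viability measured as CellTiter-Fluor fluorescence.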

[4] = qHTS assay to identify small molecule antagonists of the estrogen related receptor signaling pathway with the pleiotropic PPARgamma coactivator (PGC) from Tox21 10K library (AID 1224841; call rule not given here; note: actives are mostly falling curves and most rising ones were filed inactive; nearly all actives have a fitted effect of over 50% in size; note: potency is the fitted concentration of half-maximal effect)
Method in brief: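 Steps: plate 2,000 PGC/ERR cells per well; incubate 6 h at 37 C with 5% CO2; transfer compounds from DMSO stocks by pin tool; incubate 18 h at 37 C; add One-Glo; measure luminescence 30 min later.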

[5] = qHTS assay to identify small molecule agonists of the estrogen related receptor signaling pathway with the pleiotropic PPARgamma coactivator (PGC) from Tox21 10K library (AID 1224842); note: nearly all actives have a fitted effect of over 15% in size
Method in brief: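 PGC/ERR reporter cell line, 2,000 cells per well, incubated 6 h at 37 C before 23 nL compound in DMSO was added. After 18 h at 37 C, One-Glo luminescence read following 30 min at room temperature.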

[6] = molecular target: Thyrotropin receptor (Homo sapiens) (UniProt P16473); test: qHTS assay to identify small molecule agonists of the thyroid stimulating hormone receptor (TSHR) signaling pathway (AID 1224843; calls by dose curve; note: nearly all actives have a fitted effect of over 45% in size; note: potency is the fitted concentration of half-maximal effect)
Sequence of Thyrotropin receptor (Homo sapiens) (P16473 whole entry, looked up): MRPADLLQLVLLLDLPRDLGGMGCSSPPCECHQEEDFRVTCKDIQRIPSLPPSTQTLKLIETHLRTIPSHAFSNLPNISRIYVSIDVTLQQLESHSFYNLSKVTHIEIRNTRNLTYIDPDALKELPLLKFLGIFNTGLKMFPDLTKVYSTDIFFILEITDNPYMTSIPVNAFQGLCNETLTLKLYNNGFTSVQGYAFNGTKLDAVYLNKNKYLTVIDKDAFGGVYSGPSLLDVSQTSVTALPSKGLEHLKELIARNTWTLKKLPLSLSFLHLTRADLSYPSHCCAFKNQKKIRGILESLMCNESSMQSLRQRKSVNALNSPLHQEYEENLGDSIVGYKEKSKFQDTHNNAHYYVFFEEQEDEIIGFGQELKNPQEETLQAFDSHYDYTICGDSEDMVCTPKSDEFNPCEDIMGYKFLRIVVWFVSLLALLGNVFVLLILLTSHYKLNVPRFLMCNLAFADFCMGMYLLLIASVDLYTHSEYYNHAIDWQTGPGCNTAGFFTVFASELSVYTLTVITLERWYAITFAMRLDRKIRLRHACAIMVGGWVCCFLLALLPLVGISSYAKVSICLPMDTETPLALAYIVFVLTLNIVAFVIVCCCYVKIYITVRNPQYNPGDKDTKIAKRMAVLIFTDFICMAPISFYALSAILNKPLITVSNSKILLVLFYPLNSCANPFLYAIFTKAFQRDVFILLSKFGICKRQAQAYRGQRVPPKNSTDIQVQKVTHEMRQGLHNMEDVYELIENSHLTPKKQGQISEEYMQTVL
Method in brief: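 HEK293/TSHR, 800 cells/well; cpd 30 min RT; add cAMP-d2 + anti-cAMP-cryptate, 1 h RT; fluorescence read on plate reader. 15-pt titration, n=3.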

[7] = qHTS assay to identify small molecule agonists of H2AX (AID 1224845; active = well fitted activation curve with a large enough effect in the signal ratio in the repeat runs, not every such curve was filed as active; the % refers to the signal ratio; note: potency is the fitted concentration of half-maximal effect)
Method in brief: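 Wild-type CHO-K1 cells, plated overnight, exposed 3hr at 37C to 15 concentrations (0.76% DMSO final). Lysed, then HTRF anti-pH2AX (S139) cryptate and anti-H2AX-d2 antibodies, 24 hr room temperature; 665/620 nm emission read.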

[8] = qHTS assay to identify small molecule agonists of H2AX - cell viability counter screen (AID 1224847; calls by dose curve; note: nearly all actives have a fitted effect of over 30% in size; note: potency is the fitted concentration of half-maximal effect)
Method in brief: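 Compounds tested at 15 concentrations were incubated 3 hr at 37C with wild-type CHO-K1 cells; cellular ATP-based luminescence (CellTiter-Glo) indicated viability.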

[9] = qHTS assay to identify small molecule antagonists of the estrogen related receptor (ERR) signaling pathway from Tox21 library (AID 1224848); note: nearly all actives have a fitted effect of over 50% in size; note: potency is the fitted concentration of half-maximal effect
Method in brief: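 Compounds dissolved in DMSO are pin-transferred onto ERR reporter cells (2,000 per well) that have settled for 6 h at 37 C. Plates then incubate 18 h at 37 C before ONE-Glo luciferase reagent and a luminescence read 30 min later.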

[10] = qHTS assay to identify small molecule agonists of the estrogen related receptor (ERR) signaling pathway from Tox21 library (AID 1224849; calls by dose curve; note: nearly all actives have a fitted effect of over 15% in size); conditions: ERR reporter cell line, ONE-Glo luciferase, 18 h; at 92.4 µM (top of the series) unless noted
Method in brief: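 Cells carrying the ERR reporter were plated and allowed to settle for 6 h, exposed to library compounds for 18 h at 37 C, then lysed with ONE-Glo and luminescence measured.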

[11] = qHTS RealTime-Glo MT Cell Viability Assay in HEK293 cells - 32 hour (AID 1224868); note: nearly all actives have a fitted effect of over 50% in size; note: potency is the fitted concentration of half-maximal effect
Method in brief: (§1)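 Quantitative high-throughput screen of the Tox21 10K library in HEK293: cells and RealTime-Glo reagents plated together, compound added at 5 h, luminescence monitored through 40 h at 37 C.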

[12] = A CellTox Green Cytotoxicity Assay to monitor cytotoxicity in HEK293 cells - 0 hour (AID 1224869); note: nearly all actives have a fitted effect of over 50% in size
Method in brief: (§2)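 Cells (HEK293, 600/well) and dye reagent are dispensed together. After 5 h at 37 C, 23 nL compound is pinned in. Plates stay at 37 C for 40 h with fluorescence read at 0h, 8h, 16h, 24h, 32h and 40h.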

[13] = qHTS RealTime-Glo MT Cell Viability Assay in HepG2 cells - 40 hour (AID 1224870); note: nearly all actives have a fitted effect of over 50% in size; note: potency is the fitted concentration of half-maximal effect
Method in brief: (§3)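 HepG2 cells (600/well) mixed with RealTime-Glo MT reagent, settled 5 h at 37 C/5% CO2 before compound addition. Nonlytic NanoLuc luminescence from viable-cell prosubstrate reduction read repeatedly during 40 h treatment at 37 C.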

[14] = A CellTox Green Cytotoxicity Assay to monitor cytotoxicity in HEK293 cells - 40 hour (AID 1224871); note: nearly all actives have a fitted effect of over 45% in size; note: potency is the fitted concentration of half-maximal effect
Method in brief: as §2

[15] = qHTS RealTime-Glo MT Cell Viability Assay in HEK293 cells - 16 hour (AID 1224872); note: nearly all actives have a fitted effect of over 50% in size; note: potency is the fitted concentration of half-maximal effect
Method in brief: as §1

[16] = qHTS RealTime-Glo MT Cell Viability Assay in HepG2 cells - 8 hour (AID 1224873); note: nearly all actives have a fitted effect of over 55% in size; note: potency is the fitted concentration of half-maximal effect
Method in brief: as §3

[17] = qHTS RealTime-Glo MT Cell Viability Assay in HEK293 cells - 40 hour (AID 1224874); conditions: RealTime-Glo luminescence; max response: hits give low values; note: nearly all actives have a fitted effect of over 50% in size; note: potency is the fitted concentration of half-maximal effect
Method in brief: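 Real-time viability in HEK293: signal arises when living cells convert a prosubstrate for NanoLuc in the medium, so luminescence tracks viable cell number. Compound (23 nL, DMSO) added 5 h post-seeding; kinetic reads at 0–40 h, 37 C.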

[18] = qHTS assay to identify small molecule agonists of the hypoxia (HIF-1) signaling pathway - cell viability counter screen (AID 1224844; calls by dose curve; note: nearly all actives have a fitted effect of over 50% in size; note: potency is the fitted concentration of half-maximal effect)
Method in brief: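 Cytotoxicity was measured in parallel with the HRE-driven beta-lactamase readout: after 17 hrs of compound exposure at 37C, HRE-bla ME-180 cells received CellTiter-Glo and luminescence was recorded 30 min later.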

[19] = qHTS assay to identify small molecule agonists of the hypoxia (HIF-1) signaling pathway (AID 1224846; active = well fitted activation curve with a large enough effect in the signal ratio in the repeat runs, not every such curve was filed as active; the % refers to the signal ratio)
Method in brief: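 Compounds from the Tox21 10K library, dissolved in DMSO, are tested for induction of a hypoxia response element–controlled beta-lactamase reporter in ME-180 cells. Exposure lasts 17 hrs at 37C after a 5 hr settling period, followed by CCF4-AM FRET substrate.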

[20] = qHTS RealTime-Glo MT Cell Viability Assay in HepG2 cells - 24 hour (AID 1224867); note: nearly all actives have a fitted effect of over 50% in size; note: potency is the fitted concentration of half-maximal effect
Method in brief: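 Compound treatment began 5 h after plating HepG2 cells (600/well) with NanoLuc luciferase and prosubstrate. Plates stayed at 37 C for 40 h; luminescence was captured at six time points, 0 h through 40 h.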
% is set by controls: 0 for no effect and ±100 for the full control effect.

CCCCCCCCCCCCCCCCC(C(=O)O)C(O)(CC(=O)O)C(=O)O (stereo unspecified)
inactive: Potency [1] | Potency [2] | Potency [3] | Potency [4] | Potency [5] | Potency [6] | Potency [7] | Potency [8] | Potency [9] | activity change, positive = activation [10] -3.01% [at 42.5 µM] | Potency [11] | Potency [12] | Potency [13] | Potency [14] | Potency [15] | Potency [16] | max response [17] -0.507%

O=S(=O)(c1ccc(OCc2ccccc2)cc1)c1ccccc1O
active: Potency [8] 45 µM | Potency [9] 19.3 µM | Potency [17] 19.5 µM
inactive: Potency [1] | Potency [2] | Potency [3] | Potency [5] | Potency [6] | Potency [18] | Potency [7] | activity change, positive = activation [10] -29% | Potency [12] | Potency [13] | Potency [14] | Potency [16]

CC/C=C(\C)C=O
inactive: Potency [1] | Potency [2] | Potency [3] | Potency [5] | Potency [6] | Potency [18] | Potency [7] | Potency [19] | Potency [8] | Potency [9] | activity change, positive = activation [10] 5.99% | Potency [20] | Potency [11] | Potency [12] | Potency [13] | Potency [14] | Potency [15] | Potency [16] | max response [17] 4.52%

O=C1CCCCCCCCCCCCCC1
inactive: Potency [1] | Potency [3] | Potency [4] | Potency [5] | Potency [6] | Potency [8] | Potency [9] | activity change, positive = activation [10] 1.09% | Potency [20] | Potency [11] | Potency [13] | Potency [15] | Potency [16] | max response [17] -11.7%
active: Potency [2] 30.6 µM | Potency [14] 43.6 µM

C/C=C/C(=O)C1=C(C)C=CCC1(C)C
inactive: Potency [1] | Potency [2] | Potency [3] | Potency [4] | Potency [5] | Potency [6] | Potency [18] | Potency [7] | Potency [8] | Potency [9] | activity change, positive = activation [10] -1.28% | Potency [20] | Potency [11] | Potency [12] | Potency [13] | Potency [14] | Potency [15] | max response [17] 1.31%

O=C1C=CC(=O)N1c1cccc(N2C(=O)C=CC2=O)c1
inactive: Potency [2] | Potency [5] | Potency [7] | activity change, positive = activation [10] -72.9% | Potency [12]
active: Potency [1] 61.1 µM | Potency [3] 34.4 µM | Potency [4] 77 µM | Potency [6] 5.45 µM | Potency [18] 11 µM | Potency [8] 45 µM | Potency [9] 68.6 µM | Potency [20] 15.5 µM | Potency [11] 9.77 µM | Potency [13] 17.4 µM | Potency [15] 12.3 µM | Potency [16] 21.9 µM | Potency [17] 9.77 µM

N#Cc1nc(Cl)c(Cl)c(Cl)c1Cl
inactive: Potency [2] | Potency [5] | activity change, positive = activation [10] -76.2% | Potency [12]
active: Potency [1] 24.3 µM | Potency [3] 15.4 µM | Potency [4] 12.2 µM | Potency [6] 34.4 µM | Potency [18] 34.7 µM | Potency [9] 9.69 µM | Potency [20] 24.5 µM | Potency [11] 2.19 µM | Potency [13] 17.4 µM | Potency [14] 1.55 µM | Potency [15] 2.45 µM | Potency [17] 2.19 µM

CCCCCCCCCCCCN1CCCC1=O
inactive: Potency [1] | Potency [3] | Potency [4] | Potency [5] | Potency [7] | activity change, positive = activation [10] -16.7% | Potency [12] | Potency [13]
active: Potency [2] 54.5 µM

c1ccc2occc2c1
inactive: Potency [1] | Potency [2] | Potency [3] | Potency [4] | Potency [5] | Potency [18] | Potency [7] | Potency [19] | Potency [8] | Potency [9] | activity change, positive = activation [10] 3.98% | Potency [11] | Potency [12] | Potency [13] | Potency [15] | Potency [16] | max response [17] 2.38%
active: Potency [6] 13.7 µM

CC(C)(C)c1cc(CCC(=O)OCCSCCOC(=O)CCc2cc(C(C)(C)C)c(O)c(C(C)(C)C)c2)cc(C(C)(C)C)c1O
inactive: Potency [1] | Potency [2] | Potency [3] | Potency [5] | Potency [6] | Potency [18] | Potency [7] | Potency [8] | Potency [9] | activity change, positive = activation [10] -3.83% [at 42.5 µM] | Potency [20] | Potency [11] | Potency [12] | Potency [14] | Potency [15] | max response [17] 2.76%

Oc1ccc(C2(c3ccc(O)c(C4CCCCC4)c3)CCCCC2)cc1C1CCCCC1
active: Potency [1] 27.3 µM | Potency [3] 61.1 µM | Potency [4] 54.5 µM | Potency [6] 6.86 µM | Potency [18] 12.3 µM | Potency [7] 22.5 µM | Potency [8] 22.5 µM | Potency [9] 38.6 µM | Potency [20] 34.7 µM | Potency [11] 38.9 µM | Potency [13] 34.7 µM | Potency [15] 43.6 µM | Potency [16] 43.6 µM | Potency [17] 24.5 µM
inactive: Potency [2] | Potency [5] | activity change, positive = activation [10] -70.3% | Potency [12]

CCC(O)CO (stereo unspecified)
inactive: Potency [1] | Potency [2] | Potency [3] | Potency [6] | Potency [18] | Potency [7] | Potency [8] | Potency [20] | Potency [11] | Potency [12] | Potency [13] | Potency [14] | Potency [15] | Potency [16] | max response [17] -1.31%

O=C1CCC/C=C\CCCCCCCCCC1
inactive: Potency [1] | Potency [3] | Potency [8] | Potency [20] | Potency [11] | Potency [12] | Potency [13] | Potency [15] | Potency [16] | max response [17] -5.39%
active: Potency [2] 27.3 µM

CC1=C(/C=C/C(C)=C/C=C/C(C)=C\C(=O)O)C(C)(C)CCC1
inactive: Potency [1] | Potency [3] | Potency [7] | Potency [8] | Potency [12] | Potency [13] | Potency [15] | Potency [16]
active: Potency [2] 27.4 µM | Potency [18] 34.8 µM
